In the library only some 1.7% were active in any assay of this set; here they are far more common.
TRPML1 blocker: human mucolipin-1 channel inhibition; Q9GZU1; TRPML1-inducible cells, Ca2+ dye fluorescence, FDSS; stronger effect = lower value; inhibition of EC80 agonist-evoked calcium signal; activity change, negative = inhibition, % (no concentration beside the values); 390,000 compounds, 0.02% hits; in the data active = activity change below about -50%; inconclusive = between about -30% and that limit;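 note: stimulus is agonist 54-4 at its EC80 concentration; % is set by controls: 0 for no effect and ±100 for the full control effect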
Target sequence (Q9GZU1 whole entry, looked up): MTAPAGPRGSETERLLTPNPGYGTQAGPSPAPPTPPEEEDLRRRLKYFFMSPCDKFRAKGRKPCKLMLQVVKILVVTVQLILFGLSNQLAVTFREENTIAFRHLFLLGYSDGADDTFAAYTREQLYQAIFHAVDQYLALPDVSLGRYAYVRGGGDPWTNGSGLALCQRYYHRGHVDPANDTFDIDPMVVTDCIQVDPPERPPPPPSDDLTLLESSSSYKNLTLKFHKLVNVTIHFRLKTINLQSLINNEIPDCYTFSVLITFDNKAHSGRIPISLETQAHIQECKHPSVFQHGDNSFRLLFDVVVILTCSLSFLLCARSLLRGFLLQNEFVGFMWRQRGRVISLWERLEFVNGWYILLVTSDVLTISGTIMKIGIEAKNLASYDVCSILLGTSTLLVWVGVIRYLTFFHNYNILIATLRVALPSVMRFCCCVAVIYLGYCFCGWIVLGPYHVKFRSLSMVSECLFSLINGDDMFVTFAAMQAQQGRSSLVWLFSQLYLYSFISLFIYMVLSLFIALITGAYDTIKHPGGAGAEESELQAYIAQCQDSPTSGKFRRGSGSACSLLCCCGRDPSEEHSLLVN
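TRPML1-DL cells, Tet-induced overnight (~16 h, 37 °C) at 1,500 cells/well, were loaded with Ca8 no-wash dye plus quencher for 45-90 min at room temperature. Compounds were pinned during FDSS kinetic reading; agonist 54-4 at EC80 (4 uM final) then added.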
TRPML1 agonist: human mucolipin-1 channel agonism; TRPML1-expressing cells, Ca2+ dye fluorescence, FDSS; 410,000 compounds, 0.12% hits; activation, % (no concentration beside the values); AID 624414; in the data active = activation above about 50%; inconclusive = mostly about 30% to 49%; note: 0% is about no effect
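TRPML1-DL cells, Tet-induced overnight (~16 h, 37 degrees C), loaded 45-90 min at room temperature with Ca8 no-wash calcium dye plus quencher. FDSS fluorescence: 10 s baseline, compound pin-transfer, 110 s agonist read, then EC80 54-4 (4uM final) and 110 s antagonist read.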
TRHR agonist-1: agonists of human TRH receptor; P34981; activation, % at 2 µM; AID 493084; TRHR cells, calcium flux fluo-8, FDSS agonist mode; 360,000 compounds, 0.18% hits; in the data active = activation above about 30%; note: 0% is about no effect
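TRHR-expressing cells, plated overnight in medium with 10% serum, were loaded with fluo-8 calcium dye at room temperature. After a 10 s baseline, library compound was pin-added and calcium release was recorded kinetically (ex 480/em 530) as agonist response.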
TRHR enhancer-1: allosterically enhances the human TRH receptor | AID 493056 | enhancement, % at 2 µM | TRHR cells, fluo-8 calcium fluorescence, EC20 TRH enhancement | 360,000 compounds, 0.66% hits; in the data active = enhancement above about 30%; note: 0% is about no effect
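Enhancer read-out: after compound pinning and an initial kinetic agonist-mode read, an EC20 of TRH (10 nM final) was injected and fluo-8 calcium signal (Ex 480/Em 530) followed at 1 s/cycle for 100 cycles in TRHR-expressing cells.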
KCNH2 3.1 inh: inhibitors of human KCNH2 3.1 potassium channel isoform; U2OS KCNH2 3.1, thallium flux FluxOr; stronger effect = lower value; activity change, % (tested at about 1.8 µM); AID 720553; 340,000 compounds, 0.95% hits;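 active = maximum activity change below -70%; inconclusive = maximum activity change from -70% to -50%; inactive = maximum activity change above -50%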;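 note: thallium influx rate constant from kinetic fluorescence after stimulation buffer; % is set by controls: 0 for no effect and ±100 for the full control effect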
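We transduce U2OS cells with the mutant 3.1 virus, culture them overnight, load FluxOr with Red40 quencher for 45 min, then add stimulation buffer and read kinetically for 2 min to derive a normalized rate constant.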
KCNH2 WT inh: KCNH2 (human, wildtype) channel inhibition; activity change, % at 1.84 µM; 340,000 compounds, 0.37% hits; U2OS, BacMam KCNH2, thallium flux FluxOr; stronger effect = lower value;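 active = maximum activity change below -70%; inconclusive = maximum activity change between -70% and -50%; inactive = maximum activity change above -50%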; note: % is set by controls: 0 for no effect and ±100 for the full control effect
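U2OS cells transduced with wild-type KCNH2 virus are loaded with FluxOr dye for 45 min, and thallium flux is measured in kinetic reads before and after stimulation buffer. Rate constants are normalized to DMSO controls.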
TRHR enhancer-2: human TRH receptor allosteric enhancement confirmation. activity change, negative = inhibition, % at 46.1 µM. 970 tested, under 10 active. shares compounds with TRHR enhancer-1. TRH receptor cell assay, enhancer confirmation qHTS;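 note: compound effect scored on response to added TRH at EC20 of 10 nM; 0% is about no effect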
TRHR agonist-2: human TRH receptor agonism confirmation; shares compounds with TRHR enhancer-1; TRHR-expressing cells, agonist activation read-out; Potency, µM (highest dose often 46.1 µM), for the others: at the highest dose activation, most hits filed as activators; 970 compounds, 8% hits; note: potency is the fitted concentration of half-maximal effect; 0% is about no effect; nearly all actives have a fitted effect of over 75% in size
An asterisk follows results filed as active; u = inconclusive; x = no result shown. Unless noted, calls come from the whole dose curve; as a rule, active = well fitted curve in the direction sought with a large enough effect; inconclusive = small, poorly fitted or top-dose-only effect, or another doubt; inactive = no such curve, though single readings can be large; an effect the other way counts as inactive or inconclusive.

SMILES	TRPML1 blocker	TRPML1 agonist	TRHR agonist-1	TRHR enhancer-1	KCNH2 3.1 inh	KCNH2 WT inh	TRHR enhancer-2	TRHR agonist-2
CCOC(=O)C1=C(CNCCc2ccc(Cl)cc2)NC(=O)NC1c1ccc2c(c1)OCO2 (centres undefined)	14	0	0	41*	x	24	7	u
COc1ccccc1NC(=O)C(C)N(C)CCOc1ccccc1 (centres undefined)	5	6	-1	19	9	5	x	x
O=C(CN1CCC(n2nnc3cc(F)ccc32)CC1)NC1CC1	-15	0	1	6	-8	-2	x	x
O=C(O)CCN1C(=O)C2C3C=CC(C3)C2C1=O (centres undefined)	4	1	0	7	10	12	x	x
Cc1ccc(-c2nc3ccccc3[nH]2)cc1NC(=O)COc1ccccc1[N+](=O)[O-]	2	0	-1	19	x	x	x	x
Cc1c(-n2cc(C(=O)c3ccccc3O)cc(C#N)c2=O)c(=O)n(-c2ccccc2)n1C	-21	5	42*	-2	2	-6	-8	u
Cc1cccc(NS(=O)(=O)c2cc3c4c(c2)CCN4C(=O)CC3)c1C	49	0	0	45*	-1	-173*	7	-1%
O=C(O)COc1ccc(NC(=O)c2ccc(NC(=O)c3ccco3)cc2)cc1	-4	0	1	1	11	2	x	x
Cc1cc(NC(=O)Cn2c(=O)oc3cc(S(=O)(=O)N4CCCC4)ccc32)ccc1Br	17	-1	1	-7	x	x	x	x
CC(=O)c1c(C)[nH]c(C(=O)COC(=O)COc2ccccc2F)c1C	-7	1	-1	52*	21	5	-1	0%
Cn1c(O)c(/C=N/NC(=O)c2cc3ccccc3cc2O)c2ccccc21	19	19	46*	3	6	-15	0	13µM*
CC(C)Cn1nc(NC(=O)c2cccc(Cl)c2)c2cc3ccccc3nc21	-14	2	-1	3	x	x	x	x
Cc1ccc(NC(=O)c2cc(S(=O)(=O)N3CCCC3)cn2C)cc1C	6	1	0	47*	-22	1	7	0%
O=c1[nH]c(-c2ccc(O)cc2)nc2scc(-c3cccs3)c12	x	x	1	47*	-5	2	4	1%
COc1ccc(C(=O)NNC(=O)CSc2nnc(C3CC3)n2C)cc1	-17	-1	0	7	-7	-9	x	x
CC1=Nc2ccccc2/C1=C/c1sc(=S)n(-c2cccc(C(=O)O)c2)c1O	12	0	29	-6	-39	2	2	21µM*
Cc1ccc(Cn2ccc(C3CC3)n2)cc1	-17	1	-1	51*	6	-2	-1	-1%
Cc1c(NC(=O)Cn2nc(C(=O)O)c3ccccc3c2=O)c(=O)n(-c2ccccc2)n1C	7	-1	0	46*	8	18	-3	-1%
C[n+]1ccc(/C=C/c2cc[n+](C)c3ccccc23)c2ccccc21	x	-1	x	x	x	x	x	x
COc1ccc(NC(=O)c2ccc3nc(C)sc3c2)cc1	-24	0	0	57*	-32	13	1	2%
CC1(C(=O)NCc2cccnc2)Cc2c(-c3cccc(C(F)(F)F)c3)ccnc2O1 (centres undefined)	x	-1	x	x	x	x	x	x
ONC(=Nc1ccccc1)c1ccc(Cl)cc1	4	1	0	-2	2	-2	x	x

Source: PubChem BioAssay
